Targets with a hit are over-represented here; the source holds about 8,800 in all. About 0.5% of all pairs of compound and target were hits.
How the values were obtained:
Test in all cases: log2 fold change, soluble protein after heating vs DMSO (PISA); higher = thermal stabilisation; K562 lysate, 10 uM; active = over 0.2 and 3.5 SD of the protein, either way, in both replicates (recomputed)
[1] = compound: C=CC(=O)N1CCC[C@@H](n2nc(-c3ccc(Oc4ccccc4)cc3)c3c(N)ncnc32)C1 [ibrutinib]
Method in brief: (§1)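 To prepare the extract, K562 pellets were dounce-homogenised in PBS pH 7.4 with 1 mM MgCl2, giving crude material at 1 mg/mL protein. This was treated with 10 μM compound for 30 min, then heated in aliquots for 3 min over 48°C-58°C before pooling and addition of NP-40 to 0.5% at 4°C. Centrifugation at 21,000xg for 90 min left soluble protein in the supernatant, which TMTpro 16plex LC-MS/MS quantified with equalised channel sums. Results are log-two fold changes in thermal stability compared with solvent controls, from duplicates.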

[2] = compound: CC(=O)c1cnc2ccc(-c3cc(Cl)c(O)c(Cl)c3)nc2c1N[C@H]1CC[C@H](CN(C)C)CC1
Method in brief: as §1

[3] = compound: CC(C)(C)Cn1c(N)nc2ccc(-c3[nH]c(C(C)(C)C)nc3-c3ccc(F)cc3)nc21 [ralimetinib]
Method in brief: as §1

[4] = compound: CC(C)(O)CC(=O)NCCn1ccc2ncnc(Nc3ccc(Oc4cccc(C(F)(F)F)c4)c(Cl)c3)c21
Method in brief: as §1

[5] = compound: CC(C)C1=C2N=C(C=C(N2N=C1)NCC3=CC=CC=C3)NCCCCCCN
Method in brief: as §1

[6] = compound: CC1=C(C(CC(=O)N1)C2=CC=C(C=C2)C(F)(F)F)C(=O)NC3=C(C=C4C(=C3)C=NN4)F
Method in brief: as §1

[7] = compound: CC1=C(C2=C(C=C1)C(=O)C3=CC=CC=C3N2CCCN)C
Method in brief: as §1

[8] = compound: CC1=C(C=C(C=C1)NC(=O)C2=CC(=CC=C2)C(C)(C)C#N)NC3=CC4=C(C=C3)N=CN(C4=O)C
Method in brief: as §1

[9] = compound: CC1=C(C=C(C=C1)NC(=O)C2=CC(=CC=C2)N(C)C)NC(=O)C3=CC=C(C=C3)O
Method in brief: as §1

[10] = compound: CC1=CC=C(C=C1)SC2=C3C=C(SC3=CN=C2)C(=O)N
Method in brief: as §1

[11] = compound: CCCS(=O)(=O)Nc1ccc(F)c(C(=O)c2c[nH]c3ncc(-c4ccc(Cl)cc4)cc23)c1F [vemurafenib]
Method in brief: as §1

[12] = compound: CCCS(=O)(=O)Nc1ccc(F)c(C(=O)c2c[nH]c3ncc(Cl)cc23)c1F
Method in brief: as §1

[13] = compound: CCN(CCCOc1ccc2c(Nc3cc(CC(=O)Nc4cccc(F)c4)[nH]n3)ncnc2c1)CCOP(=O)(O)O [barasertib]
Method in brief: as §1

[14] = compound: CC[C@@H]1C(=O)N(C)c2cnc(Nc3ccc(C(=O)NC4CCN(C)CC4)cc3OC)nc2N1C1CCCC1
Method in brief: as §1

[15] = compound: CC[C@@H]1C(=O)N(C)c2cnc(Nc3ccc(C(=O)N[C@H]4CC[C@H](N5CCN(CC6CC6)CC5)CC4)cc3OC)nc2N1C(C)C [volasertib]
Method in brief: as §1

[16] = compound: CCn1c(C(=O)N(C2CC2)C2CC2)cc2c3c(ncn3C)c(Nc3cc(C)n(C)n3)nc21
Method in brief: as §1

[17] = compound: CCn1cc(-c2ccnc3[nH]c(-c4cccc(CN(C)C)c4)cc23)c(-c2ccc(NC(=O)N(C)C)cc2)n1
Method in brief: as §1

[18] = compound: CN1CCC(CNc2ccc3ncc(-c4cccc(OC(F)(F)F)c4)n3n2)CC1
Method in brief: as §1

[19] = compound: CN1CCN(CCOc2cc(OC3CCOCC3)c3c(Nc4c(Cl)ccc5c4OCO5)ncnc3c2)CC1 [saracatinib]
Method in brief: as §1

[20] = compound: CN1CCN(c2nc(C3=C(c4c[nH]c5ccccc45)C(=O)NC3=O)c3ccccc3n2)CC1 [sotrastaurin]
Method in brief: as §1

Measured: log2 fold change

EMC7 (UniProt Q9NPA0)
UniProt Q9NPA0, sequence (Q9NPA0 whole entry, looked up): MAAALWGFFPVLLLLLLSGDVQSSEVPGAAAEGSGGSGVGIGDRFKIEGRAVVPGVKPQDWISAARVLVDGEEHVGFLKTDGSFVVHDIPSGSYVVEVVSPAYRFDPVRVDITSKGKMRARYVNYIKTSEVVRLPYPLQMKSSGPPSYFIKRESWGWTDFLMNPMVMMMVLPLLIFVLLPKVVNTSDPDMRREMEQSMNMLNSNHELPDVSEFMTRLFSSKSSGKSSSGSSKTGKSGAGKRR
active: [17] -0.37
inactive: [1] -0.033 | [2] -0.001 | [3] 0.008 | [4] -0.003 | [5] 0.013 | [6] -0.012 | [7] 0.024 | [8] 0.015 | [9] -0.006 | [10] -0.032 | [11] 0.034 | [12] 0.004 | [13] -0.006 | [14] 0.034 | [15] 0 | [16] -0.023 | [18] 0.125 | [19] 0.005 | [20] 0.026

FKBP8 isoform 2 (UniProt Q14318)
UniProt Q14318, sequence (Q14318 whole entry, looked up): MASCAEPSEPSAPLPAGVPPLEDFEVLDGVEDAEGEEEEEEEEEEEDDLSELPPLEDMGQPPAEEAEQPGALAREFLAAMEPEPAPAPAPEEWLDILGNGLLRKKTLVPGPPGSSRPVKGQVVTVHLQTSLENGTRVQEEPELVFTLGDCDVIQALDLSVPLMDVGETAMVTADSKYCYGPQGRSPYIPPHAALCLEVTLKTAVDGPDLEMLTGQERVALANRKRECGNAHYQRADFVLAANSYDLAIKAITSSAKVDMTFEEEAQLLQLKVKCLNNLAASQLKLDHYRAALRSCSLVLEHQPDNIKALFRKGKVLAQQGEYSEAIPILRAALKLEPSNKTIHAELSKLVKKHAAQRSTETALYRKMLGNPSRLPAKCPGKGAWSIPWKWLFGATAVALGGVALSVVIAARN
inactive: [1] 0.022 | [2] -0.016 | [3] 0.018 | [4] -0.017 | [5] 0.027 | [6] -0.041 | [7] 0.024 | [8] 0.034 | [9] 0.007 | [10] -0.053 | [11] -0.037 | [12] -0.01 | [13] 0.366 | [14] -0.045 | [15] 0.005 | [16] -0.029 | [17] 0.033 | [18] -0.084 | [19] -0.022 | [20] 0.006

ESYT2 (UniProt H7BXI1)
inactive: [1] 0.035 | [2] -0.022 | [3] 0.003 | [4] -0.039 | [5] -0.04 | [6] 0.046 | [7] 0.05 | [8] 0.015 | [9] -0.025 | [10] -0.044 | [11] -0.047 | [12] -0.044 | [13] 0.046 | [14] -0.065 | [15] -0.036 | [16] -0.009 | [17] 0.037 | [18] -0.068 | [19] 0.033 | [20] -0.003

ESPL1 (UniProt Q14674)
active: [10] -0.371
inactive: [1] -0.076 | [2] -0.335 | [3] 0.002 | [4] 0.01 | [5] 0.04 | [6] -0.005 | [7] -0.036 | [8] -0.04 | [9] 0.076 | [11] 0.049 | [12] 0.204 | [13] 0.054 | [14] 0.039 | [15] 0.09 | [16] -0.002 | [17] -0.047 | [18] -0.012 | [19] -0.065 | [20] -0.023

FCHO1 (UniProt O14526)
UniProt O14526, sequence (O14526 whole entry, looked up): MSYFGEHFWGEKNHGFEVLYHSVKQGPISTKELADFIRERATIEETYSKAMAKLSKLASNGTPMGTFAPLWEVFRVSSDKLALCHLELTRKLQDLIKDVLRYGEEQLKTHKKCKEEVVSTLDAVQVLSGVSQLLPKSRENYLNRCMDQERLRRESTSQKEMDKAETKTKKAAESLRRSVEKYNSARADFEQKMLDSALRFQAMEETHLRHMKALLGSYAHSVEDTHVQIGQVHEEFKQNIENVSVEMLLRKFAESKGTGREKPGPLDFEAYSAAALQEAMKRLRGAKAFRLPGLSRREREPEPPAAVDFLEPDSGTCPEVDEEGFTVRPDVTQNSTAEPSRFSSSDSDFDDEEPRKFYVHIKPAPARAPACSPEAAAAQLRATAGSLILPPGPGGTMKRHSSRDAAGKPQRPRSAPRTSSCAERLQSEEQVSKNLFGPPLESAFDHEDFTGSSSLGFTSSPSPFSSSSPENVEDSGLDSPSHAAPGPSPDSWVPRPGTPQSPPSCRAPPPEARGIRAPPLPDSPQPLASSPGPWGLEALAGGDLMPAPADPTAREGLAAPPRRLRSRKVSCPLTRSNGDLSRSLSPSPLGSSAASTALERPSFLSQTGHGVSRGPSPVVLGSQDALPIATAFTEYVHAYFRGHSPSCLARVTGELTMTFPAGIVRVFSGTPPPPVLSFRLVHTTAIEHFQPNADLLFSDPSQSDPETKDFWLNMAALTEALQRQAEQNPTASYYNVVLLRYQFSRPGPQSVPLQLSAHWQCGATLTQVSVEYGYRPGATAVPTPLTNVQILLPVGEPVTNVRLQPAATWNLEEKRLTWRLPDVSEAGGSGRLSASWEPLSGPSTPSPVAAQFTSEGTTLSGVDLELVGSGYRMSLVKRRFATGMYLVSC
inactive: [1] -0.053 | [2] 0.022 | [3] 0.018 | [4] 0.014 | [5] 0.013 | [6] 0.031 | [7] 0.018 | [8] 0.002 | [9] 0.004 | [10] 0.041 | [11] 0.023 | [12] 0.033 | [13] 0.02 | [14] 0.023 | [15] -0.062 | [16] -0.026 | [17] -0.053 | [18] -0.004 | [19] 0.006 | [20] -0.015

ERI1 (UniProt Q8IV48)
UniProt Q8IV48, sequence (Q8IV48 whole entry, looked up): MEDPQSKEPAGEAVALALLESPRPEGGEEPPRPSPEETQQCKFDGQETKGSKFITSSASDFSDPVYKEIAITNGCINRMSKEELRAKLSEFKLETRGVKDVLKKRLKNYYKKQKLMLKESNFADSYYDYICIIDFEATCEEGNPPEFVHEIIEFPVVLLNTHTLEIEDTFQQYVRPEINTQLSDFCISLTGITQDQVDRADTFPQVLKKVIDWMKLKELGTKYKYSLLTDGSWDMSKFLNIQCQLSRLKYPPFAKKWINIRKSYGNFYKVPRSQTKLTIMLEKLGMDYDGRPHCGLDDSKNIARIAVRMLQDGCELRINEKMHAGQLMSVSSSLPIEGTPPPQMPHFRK
inactive: [1] -0.037 | [2] 0.022 | [3] -0.035 | [4] 0.085 | [5] 0.084 | [6] -0.05 | [7] 0 | [8] -0.033 | [9] 0.411 | [10] 0.012 | [11] 0.01 | [12] 0.01 | [13] 0.008 | [14] -0.018 | [15] -0.023 | [16] -0.008 | [17] 0.065 | [18] -0.112 | [19] -0.006 | [20] 0.034

FAM83A (UniProt Q86UY5)
UniProt Q86UY5, sequence (Q86UY5 whole entry, looked up): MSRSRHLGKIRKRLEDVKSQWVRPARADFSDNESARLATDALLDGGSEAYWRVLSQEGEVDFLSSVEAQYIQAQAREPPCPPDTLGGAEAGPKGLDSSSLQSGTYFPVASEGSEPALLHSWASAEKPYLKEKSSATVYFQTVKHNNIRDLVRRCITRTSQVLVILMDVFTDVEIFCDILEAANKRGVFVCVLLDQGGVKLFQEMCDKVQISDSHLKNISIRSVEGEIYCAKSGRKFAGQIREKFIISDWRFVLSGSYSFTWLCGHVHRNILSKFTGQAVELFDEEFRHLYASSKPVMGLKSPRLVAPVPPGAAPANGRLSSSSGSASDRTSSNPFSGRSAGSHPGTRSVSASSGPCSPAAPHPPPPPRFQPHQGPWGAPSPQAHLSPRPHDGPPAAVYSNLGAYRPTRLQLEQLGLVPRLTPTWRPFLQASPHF
inactive: [1] 0.125 | [2] 0.006 | [3] 0.008 | [4] 0.053 | [5] -0.06 | [6] 0.018 | [7] 0.023 | [8] 0.035 | [9] -0.023 | [10] 0.026 | [11] 0.038 | [12] -0.002 | [13] 0.035 | [14] -0.001 | [15] 0.003 | [16] 0.05 | [17] 0.103 | [18] 0.06 | [19] 0.01 | [20] -0.049

ETHE1 (UniProt O95571)
UniProt O95571, sequence (O95571 whole entry, looked up): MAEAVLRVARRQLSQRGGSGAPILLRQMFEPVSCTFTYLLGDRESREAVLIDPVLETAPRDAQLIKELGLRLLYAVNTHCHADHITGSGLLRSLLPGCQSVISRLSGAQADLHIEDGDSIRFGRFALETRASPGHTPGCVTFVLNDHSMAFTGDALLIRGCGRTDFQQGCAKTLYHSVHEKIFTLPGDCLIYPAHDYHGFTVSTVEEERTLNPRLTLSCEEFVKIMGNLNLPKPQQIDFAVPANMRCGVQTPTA
inactive: [1] -0.029 | [2] -0.01 | [3] 0.03 | [4] -0.021 | [5] -0.092 | [6] 0.087 | [7] 0.022 | [8] 0.011 | [9] 0.046 | [10] -0.042 | [11] -0.018 | [12] 0.022 | [13] 0.076 | [14] -0.013 | [15] -0.017 | [16] -0.007 | [17] 0.044 | [18] 0.003 | [19] 0.001 | [20] -0.004

GGA2 (UniProt Q9UJY4)
UniProt Q9UJY4, sequence (Q9UJY4 whole entry, looked up): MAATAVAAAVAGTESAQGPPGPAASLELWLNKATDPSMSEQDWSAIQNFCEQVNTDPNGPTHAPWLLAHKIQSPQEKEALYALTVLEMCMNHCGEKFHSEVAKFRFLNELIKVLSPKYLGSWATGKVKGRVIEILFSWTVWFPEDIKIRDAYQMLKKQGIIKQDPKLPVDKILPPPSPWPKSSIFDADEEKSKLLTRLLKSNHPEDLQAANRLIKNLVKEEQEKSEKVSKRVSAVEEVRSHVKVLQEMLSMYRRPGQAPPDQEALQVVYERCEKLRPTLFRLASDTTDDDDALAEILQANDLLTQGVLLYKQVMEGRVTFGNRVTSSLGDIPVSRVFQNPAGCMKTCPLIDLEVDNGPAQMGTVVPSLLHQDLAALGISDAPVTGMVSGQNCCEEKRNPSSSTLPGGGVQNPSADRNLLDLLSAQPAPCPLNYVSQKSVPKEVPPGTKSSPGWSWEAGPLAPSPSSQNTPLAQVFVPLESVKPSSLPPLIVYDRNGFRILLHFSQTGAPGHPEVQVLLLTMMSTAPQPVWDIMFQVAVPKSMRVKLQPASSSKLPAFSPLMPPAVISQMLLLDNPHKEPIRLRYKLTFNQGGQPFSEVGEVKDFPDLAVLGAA
inactive: [1] -0.007 | [2] 0 | [3] 0.026 | [4] -0.01 | [5] -0.062 | [6] 0.099 | [7] 0.01 | [8] -0.024 | [9] 0.031 | [10] -0.021 | [11] -0.003 | [12] 0.011 | [13] 0.073 | [14] -0.005 | [15] -0.048 | [16] 0.032 | [17] -0.02 | [18] -0.088 | [19] 0.025 | [20] 0.041

ENO2 (UniProt P09104)
UniProt P09104, sequence (P09104 whole entry, looked up): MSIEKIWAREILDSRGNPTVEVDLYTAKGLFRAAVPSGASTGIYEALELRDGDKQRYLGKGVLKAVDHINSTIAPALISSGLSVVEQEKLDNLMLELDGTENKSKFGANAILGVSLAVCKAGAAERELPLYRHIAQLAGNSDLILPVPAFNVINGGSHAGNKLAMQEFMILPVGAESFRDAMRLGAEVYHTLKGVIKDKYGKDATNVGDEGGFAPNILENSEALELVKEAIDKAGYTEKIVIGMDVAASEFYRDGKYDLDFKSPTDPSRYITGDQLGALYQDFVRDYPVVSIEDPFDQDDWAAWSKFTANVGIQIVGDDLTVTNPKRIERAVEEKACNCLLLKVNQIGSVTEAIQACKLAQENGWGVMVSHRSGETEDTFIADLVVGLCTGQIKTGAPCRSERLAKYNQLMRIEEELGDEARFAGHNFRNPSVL
active: [18] 0.319
inactive: [1] -0.008 | [2] -0.014 | [3] 0.031 | [4] -0.051 | [5] -0.007 | [6] -0.013 | [7] -0.029 | [8] 0.035 | [9] 0.032 | [10] 0.011 | [11] 0.05 | [12] 0.008 | [13] -0.132 | [14] 0.044 | [15] 0.046 | [16] -0.069 | [17] -0.231 | [19] 0.06 | [20] 0.034

EBP (UniProt Q15125)
UniProt Q15125, sequence (Q15125 whole entry, looked up): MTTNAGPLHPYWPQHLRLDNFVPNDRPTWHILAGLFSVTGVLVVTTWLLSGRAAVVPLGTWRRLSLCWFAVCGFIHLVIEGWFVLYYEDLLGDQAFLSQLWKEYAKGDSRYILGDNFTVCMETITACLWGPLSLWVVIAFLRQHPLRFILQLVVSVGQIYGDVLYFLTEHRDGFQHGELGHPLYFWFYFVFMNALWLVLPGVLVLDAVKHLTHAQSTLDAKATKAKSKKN
inactive: [1] -0.023 | [2] 0.002 | [3] 0.004 | [4] -0.022 | [5] 0.02 | [6] 0.01 | [7] -0.025 | [8] -0.016 | [9] -0.152 | [10] 0.005 | [11] 0.056 | [12] 0.024 | [13] 0.069 | [14] 0.071 | [15] 0.038 | [16] -0.024 | [17] -0.354 | [18] 0.044 | [19] 0.135 | [20] -0.103

EED, A0A5F9ZI63
inactive: [1] -0.026 | [2] -0.018 | [3] 0.008 | [4] -0.039 | [5] -0.004 | [6] 0.036 | [7] -0.003 | [8] -0.016 | [9] 0.042 | [10] -0.008 | [11] -0.019 | [12] 0.034 | [13] -0.029 | [14] 0.005 | [15] 0.015 | [16] -0.012 | [17] -0.047 | [18] 0.049 | [19] 0.026 | [20] 0.031

— the supplement of paper PMC10849652
